Screening data from PubChem BioAssay.
Rows were chosen to be rich in hits. Some 8.9% of all compounds tested hit in one or more screens of this group.
KB-3-1 cytotox = kills parental KB-3-1 adenocarcinoma cells. KB-3-1 viability, CellTiter-Glo ATP luminescence, 72 h. Potency, µM (titrated, usually from 46.1 µM), usual class: cytotoxic. 400,000 tested, 1.4% active. AID 1347075; note: potency is the fitted concentration of half-maximal effect; % is set by controls: 0 for no effect and ±100 for the full control effect; nearly all actives have a fitted effect of over 60% in size
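72 h, 37 °C compound treatment of KB-3-1 parental cells; CellTiter-Glo added, 10 min, luminescence read. Data corrected against DMSO-only plates and normalized before curve fitting.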
SW480 rereplic = induces DNA re-replication in SW480 colon adenocarcinoma cells | AID 624297 | 340,000 tested, 1.8% active | Potency, µM (titrated, usually from 46.1 µM), for the others: at the top dose re-replication activation, most hits filed as activators | SW480 DNA re-replication, Hoechst DNA content imaging, 48 h; note: potency is the fitted concentration of half-maximal effect; % of control where 0% means no effect; nearly all actives have a fitted effect of over 55% in size
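250 cells/well; 23 nL cpd via pin tool; 48 hr, 37 C, 5% CO2; Hoechst 40 min; imager read of total nuclear intensity, ex 405/em 500-530 nm.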
DRD3 agonist = activates the human D3 dopamine receptor; P35462; D3R DiscoveRx beta-arrestin cells, luminescence, 90 min; max activation, %; 410,000 tested, 0.58% active; in the data active = max activation above about 30%; note: 0% is about no effect
Target sequence (P35462 whole entry, looked up): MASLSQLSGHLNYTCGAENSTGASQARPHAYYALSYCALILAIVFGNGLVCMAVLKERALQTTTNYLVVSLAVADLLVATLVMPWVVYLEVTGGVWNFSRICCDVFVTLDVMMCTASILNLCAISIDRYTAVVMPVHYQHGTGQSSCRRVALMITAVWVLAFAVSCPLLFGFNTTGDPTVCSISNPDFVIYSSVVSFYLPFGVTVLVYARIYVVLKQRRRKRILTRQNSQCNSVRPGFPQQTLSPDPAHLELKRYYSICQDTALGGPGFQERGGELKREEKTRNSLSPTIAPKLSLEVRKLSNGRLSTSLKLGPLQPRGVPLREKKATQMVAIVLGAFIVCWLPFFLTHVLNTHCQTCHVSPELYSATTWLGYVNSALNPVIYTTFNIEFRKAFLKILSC
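Agonist mode: compounds and dopamine controls were applied to plated cells for 90 min at 37 degrees C after an overnight attachment at 1500 cells/well. Luminescent read-out followed 30 - 60 minutes at room temperature with DiscoveRx detection reagent.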
MCF10A rerep = induces DNA re-replication in MCF 10a normal breast cells. AID 624296. Potency, µM (titrated, usually from 46.1 µM), for the others: at the top dose activity, positive = re-replication, usual class: activators. MCF 10A DNA re-replication, Hoechst nuclear intensity, 48 h. 350,000 tested, 2.9% active; note: potency is the fitted concentration of half-maximal effect; % of control where 0% means no effect; nearly all actives have a fitted effect of over 50% in size
D3 antag = D3 dopamine receptor (human) antagonism. P35462. AID 652054. 360,000 tested, 2.5% active. max response, negative = inhibition, %. D3R cells, DiscoveRx beta-arrestin luminescence, antagonist mode; hits give low values; in the data active = max response below about -50%; inconclusive = no clear call, values can overlap the other calls; note: % is set by controls: 0 for no effect and ±100 for the full control effect
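Cells plated overnight at 1500 cells/well, then exposed to library compounds with dopamine controls for 90 minutes at 37 degrees C. DiscoveRx reagent added for 30–60 minutes at room temperature; luminescence read, quantitative HTS format.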
KB-V1 cytotox = KB-V1 MDR subline cytotoxicity; 400,000 tested, 3.4% active; Potency, µM (doses to about 46.1 µM), usual class: cytotoxic; KB-V1 MDR cells viability, CellTiter-Glo, 72 h; note: potency is the fitted concentration of half-maximal effect; % is set by controls: 0 for no effect and ±100 for the full control effect; nearly all actives have a fitted effect of over 60% in size
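qHTS viability screen in drug-selected KB-V1 MDR cells: 72 h compound treatment at 37 degrees C, ATP luminescence end point.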
Numbers without * were called inactive; i = inactive; ? = inconclusive; · = not tested or not shown. Unless noted, calls come from the whole dose curve; as a rule, active = well fitted curve in the direction sought with a large enough effect; inconclusive = small, poorly fitted or top-dose-only effect, or another doubt; inactive = no such curve, though single readings can be large; an effect the other way counts as inactive or inconclusive.

SMILES	KB-3-1 cytotox	SW480 rereplic	DRD3 agonist	MCF10A rerep	D3 antag	KB-V1 cytotox
CC1C=CC(C)C(C(=O)c2ccccc2)C1C(=O)c1ccccc1 (centres undefined)	i	·	-3	·	-19	?
Cc1ccc(NC(=O)C2CCN(S(=O)(=O)c3ccc4c(c3)CCCC(=O)N4)CC2)c(Cl)c1	i	·	8	·	·	?
CCN(CC)C(=O)Cn1c(SCC(=O)Nc2ccc(C)c(C)c2)nc2ccccc21	i	·	-7	·	·	i
COc1ccc(S(=O)(=O)N(CC(=O)Nc2ccccc2C(=O)N2CCOCC2)c2ccc(F)cc2)cc1	i	1%	-1	10%	-4	16µM*
Nc1nc(CN2CCN(c3ccccc3F)CC2)nc(N2CCCc3ccccc32)n1	i	-8%	32*	?	-24	i
Cc1cnc(NC(=O)c2cccc(S(=O)(=O)N3CC(C)OC(C)C3)c2)s1 (centres undefined)	?	-3%	4	5%	1	16µM*
COc1cc(/C=N\NC(=O)c2ccccc2F)ccc1Oc1ccc([N+](=O)[O-])cn1	?	?	-7	23µM*	-11	7.3µM*
CCN(CC)c1ccc2cc(-c3nnc(-c4ccccc4)o3)c(=O)oc2c1	?	?	-8	?	2	?
COc1ccc(OC2C(=O)N(Cc3ccc(F)cc3)C2c2cc(OC)c(OC)c(OC)c2)cc1 (centres undefined)	i	0%	-1	0%	-12	i
C1CCCCCC(NCCN2CCNCC2)CCCCC1	16µM*	?	-17	?	-7	?
COc1ccccc1OC(C)C(=O)N1CCN(CCc2ccccn2)CC1 (centres undefined)	i	·	-8	·	·	i
CCN(CC(=O)Nc1ccc(OC)cc1)C(=O)c1cc(-c2cccs2)nn1-c1ccccc1	i	-4%	-18	?	7	21µM*
Cc1ccc(CCNC(=O)CCn2nc(-c3ccc(C)cc3)ccc2=O)cc1	i	·	-5	·	·	i
CCOc1cccc(C(=O)Nc2ccc3ccccc3c2)c1	i	24%	3	16%	2	?
CC1=C(c2ccc(NN=C(C#N)C#N)cc2)NNC(=O)C1	·	?	·	1%	·	·
Cn1c(=N)n(CC(=O)c2ccccc2)c2ccccc21	i	12%	-7	9%	-24	i
COc1ccc(-c2nnc(SCC(=O)c3ccc(NC(C)=O)cc3)o2)cc1OC	·	·	-25	·	·	·
Cc1ccc(CSC2=Nc3ccccc3C3=NC(CCC(=O)N4CCN(c5ccccc5)CC4)C(=O)N23)cc1 (centres undefined)	i	·	-7	·	·	i
O=C(O)c1cccc(CN2C(=O)SC(Nc3ccccc3)C2=O)c1 (centres undefined)	i	-4%	1	23µM*	8	i
COc1cccc(=O)c2c(C)n(-c3cc(C)cc(C)c3)c(C)c12	i	0%	6	?	-65*	i
O=C(OC[C@H]1O[C@](O)(COC(=O)c2cccnc2)[C@@H](OC(=O)c2cccnc2)[C@@H]1OC(=O)c1cccnc1)c1cccnc1	·	·	-8	·	·	·
CC1c2[nH]c3ccccc3c2CCN1C(=O)Nc1ccccc1 (centres undefined)	?	?	-8	10%	0	8.2µM*
CCOc1ccc(NC(=O)CSc2nc(-c3cccc(Cl)c3)nc3c2Cc2c(CO)cnc(C)c2O3)cc1	i	·	3	·	·	i
CCn1c(C(=O)NCc2ccc(OC(C)C)cc2)cc2oc3ccccc3c21	·	·	0	·	·	·
CCOc1ccccc1NC(=O)CN(c1cc(C)cc(C)c1)S(=O)(=O)c1c(C)nn(C)c1C	i	·	-4	·	·	i
SMILES	KB-3-1 cytotox	SW480 rereplic	DRD3 agonist	MCF10A rerep	D3 antag	KB-V1 cytotox
O=C(NCCN1CCOCC1)c1ccc(Cl)cc1	i	?	-71	-34%	-69*	i
Cc1ccc(N2NC(=O)/C(=C\c3cc4c(cc3[N+](=O)[O-])OCO4)C2=O)cc1C	?	0%	0	18µM*	5	i
O=S(=O)(c1cccc(NC(=S)N2CCN(c3ccc(F)cc3)CC2)c1)C(F)F	i	18µM*	-4	?	9	i
O=C(NCC(c1ccccc1Cl)N1CCCC1)C1CCN(C(=O)Nc2ccccc2)CC1 (centres undefined)	i	-2%	-17	-1%	6	i
COc1ccc(NC(=O)CSc2nncn3c2cc2oc(C)cc23)cc1OC	i	·	-19	·	·	?
CN(C)c1ccc(C(C[N+](=O)[O-])c2c(N)n(C)c(=O)n(C)c2=O)c(F)c1C#N (centres undefined)	?	?	1	3.7µM*	-14	i
O=C(OCCN1C(=O)c2cccc3c(N4CCOCC4)ccc(c23)C1=O)c1ccc(Cl)cc1Cl	?	5.8µM*	3	?	9	?
